# Sampled rows, rich in hits. Any-hit rate of the full collection: about 1.6%.
# KCNQ2 block = rat KCNQ2 potassium channel inhibitors, primary screen, cell-based, CHO-K1, FluxOR thallium flux, B-score | Potassium voltage-gated channel subfamily KQT member 2 (Rattus norvegicus), O88943 | 20 min; stronger effect = lower value | B-score at 10 µM | 310,000 compounds, 1.1% hits;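 active = fluorescence ratio B-score at most minus 3 library SDs, with starting brightness B-score within 2 library SDs, cut at about -5.5 in these data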
# KCNQ2 pot = potentiators of rat KCNQ2 potassium channel; Potassium voltage-gated channel subfamily KQT member 2 (Rattus norvegicus), O88943; CHO-K1 KCNQ2, FluxOR thallium flux fluorescence; stronger effect = higher value; B-score at 10 µM; 310,000 compounds, 0.54% hits; AID 2239, 2010;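 active = fluorescence ratio B-score at least 3 SD of library B-scores, with initial fluorescence B-score within 3 of them, cut at about 5.3 in these data; same plate scores as AID 2156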;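 note: B-score of peak minus minimum over baseline fluorescence ratio after K+ and Tl+ stimulus; positive B-score means potentiation of KCNQ2 with more thallium influx and brighter signal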
# Kir21 conf inh = mouse Kir2.1 channel blockers, retest, confirmation, cell-based, FluxOR thallium flux, duplicate. Kir2.1-expressing cells, FluxOR thallium flux fluorescence; stronger effect = lower value. shares compounds with KCNQ2 pot. Tl flux remaining, % of negative control (stronger effect = lower value), % at 10 µM. 2,300 compounds, 41% hits;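 active = Primary-screen hit whose thallium flux fell at least 3 control SD below untreated wells in both duplicates, with normal baseline fluorescence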
# HEK293 Tl flux = alters thallium flux in parental HEK293 cells, Kir2.1 counter-screen; FluxOR thallium flux fluorescence; 0% = unstimulated blank wells; AID 2105; 2,300 compounds, 19% hits; shares compounds with KCNQ2 pot; FluxOR signal as % of negative control (100 = no effect), % at 10 µM;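 active = dye signal at least 3 control SD above or below untreated wells in both duplicates, raw fluorescence within 3, either direction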;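 note: percent is based on the flux ratio of peak minus minimum fluorescence over baseline F0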
# CHO-K1 Tl ctr = nonspecific thallium flux increase in parental CHO-K1, confirmation, counter-screen for KCNQ2 potentiator project, cell-based, FluxOR thallium flux, duplicate; 1,200 compounds, 43% hits; shares compounds with KCNQ2 pot; AID 2282, 2010; activity increase over 3SD of controls, % at 10 µM; parental CHO-K1 cells, FluxOR thallium flux fluorescence; zero = vehicle mean+3SD, 100% = vehicle-minus-blank window;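 active = signal rise of at least 3 SD above the untreated control mean, in both duplicate wells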;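 note: counter screen of KCNQ2 potentiator hits so any rise reflects channel-independent effects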
# KCNQ1 pot spec = human KCNQ1 channel potentiation off-target, confirmation, selectivity assay for KCNQ2 potentiator project, cell-based, CHO, FluxOR thallium flux | shares compounds with KCNQ2 pot | CHO KCNQ1 stable, FluxOR thallium flux fluorescence; beyond 3SD, as % of vehicle-control signal | activation over 3SD threshold, % at 10 µM | 1,200 compounds, 28% hits | AID 2283, 2010;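 active = fluorescence ratio rise of at least 3 SD of vehicle wells above their mean, in both replicate wells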
# KCNQ2 pot confirm = rat KCNQ2 channel potentiators, confirmation, cell-based, CHO, FluxOR thallium flux, duplicate | shares compounds with KCNQ2 pot | CHO-KCNQ2 cells, FluxOR thallium flux fluorescence | potentiation, less the hit threshold, % at 10 µM | 1,200 compounds, 68% hits;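 active = fluorescence ratio rising 3 SD or more over the vehicle control mean in both replicates, plus primary screen hit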;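 note: peak minus minimum thallium fluorescence divided by baseline after K/Tl stimulus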
# Kir2-1 sel = mouse Kir2.1 channel activation off-target, confirmation, selectivity assay for KCNQ2 potentiator project, cell-based, HEK293, FluxOR thallium flux; shares compounds with KCNQ2 pot; HEK293 Kir2.1, FluxOR thallium flux fluorescence; activity over 3SD threshold, % at 10 µM; 1,200 compounds, 2% hits; AID 2345, 2010;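 active = fluorescence ratio rise of at least 3 SD above the vehicle-control mean, seen in both replicates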
# KCNQ2 W236L pot = potentiators of retigabine-insensitive KCNQ2 W236L, mechanism study for KCNQ2 potentiator project, cell-based, rat KCNQ2 W236L, CHO, automated patch clamp; shares compounds with KCNQ2 pot; automated patch clamp current; current increase over 3SD of negative controls (%), stronger effect = higher value, % at 25 µM; 940 compounds, 10% hits; AID 2558, 2010;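 active = current increase at least 3 SD of the untreated controls above them in both duplicate recordings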
# Hits are given with their value; - = inactive; . = not tested or not shown.
SMILES,KCNQ2 block,KCNQ2 pot,Kir21 conf inh,HEK293 Tl flux,CHO-K1 Tl ctr,KCNQ1 pot spec,KCNQ2 pot confirm,Kir2-1 sel,others
CCOC(=O)C1=C(C)NC(C)=C(C(=O)OCC)C1/C=C/c1ccccc1OC,-,-,.,.,.,.,.,.,
O=C(c1ccc2ccccc2c1)N1CCN(c2ccc([N+](=O)[O-])c(N3CCOCC3)c2)CC1,-,.,.,.,.,.,.,.,
O=c1[nH]cc(N=Cc2cc(Cl)cc(Cl)c2O)c(=O)[nH]1,-,8.3,-,-,15,18,24,-,KCNQ2 W236L pot=-
O=C1CC(N2CCC(Cc3ccccc3)CC2)C(=O)N1CCc1ccccc1 (configuration not stated),-,5.7,-,-,-,-,7.5,-,KCNQ2 W236L pot=-
C=CCSc1nnc(-c2cc3c(s2)-c2ccccc2CC3)o1,-,.,.,.,.,.,.,.,
COc1ccccc1/C=C/CN1CCCC(CO)(Cc2cccc(Cl)c2)C1 (configuration not stated),-,.,.,.,.,.,.,.,
COc1cc(/C=C2/SC(=S)NC2=O)ccc1OS(=O)(=O)c1ccc(C)cc1,-,40,-,-,0.8,-,-,-,KCNQ2 W236L pot=-
C#CCN(C(=O)c1ccc(OC2CCN(Cc3ccccn3)CC2)cc1)C1CCCCC1,-,-,.,.,.,.,.,.,
CN1C(=O)/C(=C\c2ccccc2F)Sc2ccc(C(=O)NC3CCN(Cc4ccccc4)CC3)cc21,-,.,.,.,.,.,.,.,
CCc1ccccc1NC(=O)CN1C(=O)c2ccccc2S1(=O)=O,-,-,.,.,.,.,.,.,
CCC(C)c1ccc(NC(=O)C2CC3CCC2C3)cc1 (configuration not stated),-,26,-,-,7.5,-,105,-,KCNQ2 W236L pot=-
CCOC(=O)c1c(NS(=O)(=O)c2ccc(Br)cc2)sc2c1CCC2,-,18.1,-,255.0%,41.4,86.6,58.9,-,KCNQ2 W236L pot=-
O=C(O)C(Cc1c[nH]c2ccccc12)NS(=O)(=O)c1ccc(Br)cc1 (configuration not stated),-,-,.,.,.,.,.,.,
CCCCOc1ccc(Cc2n[nH]c(=S)n2N)cc1,-,.,.,.,.,.,.,.,
Oc1cc(-n2cccn2)c(O)cc1-n1cccn1,-,.,.,.,.,.,.,.,
O=C(NC(=S)N(CCCCO)C1CCCCC1)c1sc2ccccc2c1Cl,-,17,-,-,30,28,56,-,KCNQ2 W236L pot=-
COc1ccc(Cc2nnc(NC(=O)c3ccccc3C)s2)cc1,-,-,.,.,.,.,.,.,
COc1nc(SC)nc(Cl)c1Cc1ccc(OC(C)C)cc1,-,.,.,.,.,.,.,.,
COc1cccc(OC)c1OCCOc1ccccc1OC(C)C,-,.,41%,-,.,.,.,.,
COc1ccccc1CNC(=O)COC(=O)c1ccc(-n2cnnn2)cc1,-,.,.,.,.,.,.,.,
CSCCC(NC(=O)c1ccco1)C(=O)Nc1ccc(C)cn1 (configuration not stated),-,-,.,.,.,.,.,.,
CC1(C(=O)NC2CCCCCCC2)CCC(=O)N1Cc1cccs1 (configuration not stated),-,.,.,.,.,.,.,.,
CSCCC(NC(=O)COc1ccccc1)C(=O)NCC1COc2ccccc2O1 (configuration not stated),-,.,.,.,.,.,.,.,
O=C(c1ccccc1)N1CCc2ccccc21,-,.,.,.,.,.,.,.,
Cc1ccc(C2C(/C=C3/SC(=S)NC3=O)=C(c3cccs3)Oc3ccccc32)cc1 (configuration not stated),-,5.81,-,-,-,-,-,-,
COc1cccc(CNc2cc(CSc3ccc(Cl)cc3)nc(C)n2)c1,-,.,53.5%,-,.,.,.,.,
CCCn1c(Nc2cccc(OC)c2)nc2ccccc21,-,.,.,.,.,.,.,.,

# Compound activity deposited in PubChem BioAssay by Johns Hopkins Ion Channel Center.
